Source: PubChem BioAssay
Activity calls are given as the source filed them.

How the values were obtained:
[1] = tested on: Lefty1; experiment: Lefty1 binders on small-molecule microarrays, primary screen, biochemical, small-molecule microarray, 635/667 nm fluorescence (AID 1139); conditions: small-molecule microarray binding, fluorescence 635/667; higher = more signal
[2] = tested on: wheat germ agglutinin (Triticum aestivum), Alexa647-labelled; experiment: wheat germ agglutinin binders on compound microarrays, profiling panel, artefact control for SMM control-protein annotation, biochemical, small-molecule microarray, 635/667 nm fluorescence (AID 1140); conditions: WGA-A647 binding, 635 nm fluorescence, higher = more signal;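 note: score merges 667 nm feature emission with signal to noise over triplicate slides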
[3] = biological target: Luciferin 4-monooxygenase (Photinus pyralis) (UniProt P08659); experiment: firefly luciferase enzyme inhibitors, primary screen, biochemical, luminescence, purified enzyme, 2006 set (AID 1141); conditions: SteadyGlo luminescence, 30 min, higher = more signal, called active from +8 up or from −8 down;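 note: cell-free assay with purified firefly luciferase at 100 ng per well in PBS; test concentration not given here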
Sequence of Luciferin 4-monooxygenase (Photinus pyralis) (P08659 whole entry, looked up): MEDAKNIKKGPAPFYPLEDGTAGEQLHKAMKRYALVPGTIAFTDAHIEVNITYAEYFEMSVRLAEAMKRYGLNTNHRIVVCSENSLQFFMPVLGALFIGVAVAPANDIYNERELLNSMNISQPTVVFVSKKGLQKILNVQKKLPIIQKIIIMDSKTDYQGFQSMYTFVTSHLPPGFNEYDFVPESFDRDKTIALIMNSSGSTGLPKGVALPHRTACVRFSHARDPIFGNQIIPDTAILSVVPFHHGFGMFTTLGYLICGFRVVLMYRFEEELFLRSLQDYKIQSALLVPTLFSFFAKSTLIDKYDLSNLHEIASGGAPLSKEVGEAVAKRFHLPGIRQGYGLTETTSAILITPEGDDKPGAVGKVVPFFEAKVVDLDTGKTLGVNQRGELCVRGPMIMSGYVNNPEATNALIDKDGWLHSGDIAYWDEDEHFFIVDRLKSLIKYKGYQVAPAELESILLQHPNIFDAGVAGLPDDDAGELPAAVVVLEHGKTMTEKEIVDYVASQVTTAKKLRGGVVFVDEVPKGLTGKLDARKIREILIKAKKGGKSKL

[4] = tested on: Wnt5a (protein binding on small-molecule microarray); experiment: Wnt5a binders on small-molecule microarray, primary screen, biophysical, 635/667 nm fluorescence (AID 1142); conditions: 635 nm fluorescence, higher = more signal;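 note: fluorescence read at 667 nm with signal to noise per printed feature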
[5] = cell viability in Huh7 cells, primary screen, cytotoxicity control for HCV replication inhibitor project, CellTiter-Glo luminescence, basal, 48 h (AID 1143); conditions: Huh7 HCV replicon, higher = more signal, called active from +8 up or from −8 down;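 note: Huh7 hepatoma cells carrying a hepatitis C replication reporter with no stimulus; test concentration not given here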
[6] = CREB reporter modulators without forskolin, primary screen, cell-based, PC12, CRE-LacZ reporter, unstimulated (AID 1145); conditions: no forskolin, luminescence, 4.5 h, higher = more signal, called active from +8 up or from −8 down
[7] = CREB reporter modulators under forskolin, primary screen, cell-based, PC12, CRE-LacZ reporter, forskolin-stimulated (AID 1146); conditions: luminescence, 4.5 h, higher = more signal, called active from +8 up or from −8 down;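 note: PC12 cells with 6xCRE LacZ reporter stimulated by forskolin 10 µM; beta-galactosidase reporter signal reflecting CREB driven transcription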
[8] = biological target: Streptavidin (Streptomyces avidinii) (UniProt P22629); experiment: streptavidin binders on small-molecule microarray, primary screen, artefact control for SMM compound annotation, biophysical, 635/667 nm fluorescence (AID 1147); conditions: streptavidin binding, higher = more signal;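 note: signal reflects streptavidin binding to arrayed compounds as a control protein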
Sequence of Streptavidin (Streptomyces avidinii) (P22629 whole entry, looked up): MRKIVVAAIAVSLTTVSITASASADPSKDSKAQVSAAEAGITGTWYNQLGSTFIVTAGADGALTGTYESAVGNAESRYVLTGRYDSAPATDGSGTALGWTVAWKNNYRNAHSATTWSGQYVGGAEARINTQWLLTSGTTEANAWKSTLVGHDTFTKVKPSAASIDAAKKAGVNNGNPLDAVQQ

[9] = small-molecule binders of probe aInhba, primary screen, biochemical, small-molecule microarray, 635/667 nm fluorescence (AID 1148); conditions: higher = more signal;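 note: score merges 667nm spot fluorescence with signal-to-noise for antibody binding to printed compounds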
[10] = biological target: Torsin-1A (Homo sapiens) (UniProt O14656); experiment: torsin A binders from cell lysate, primary screen, small-molecule microarray, wild-type, 635/667 nm (AID 1149); conditions: COS7 hTOR1A-WT lysate, 635 nm fluorescence, higher = more signal
Sequence of Torsin-1A (Homo sapiens) (O14656 whole entry, looked up): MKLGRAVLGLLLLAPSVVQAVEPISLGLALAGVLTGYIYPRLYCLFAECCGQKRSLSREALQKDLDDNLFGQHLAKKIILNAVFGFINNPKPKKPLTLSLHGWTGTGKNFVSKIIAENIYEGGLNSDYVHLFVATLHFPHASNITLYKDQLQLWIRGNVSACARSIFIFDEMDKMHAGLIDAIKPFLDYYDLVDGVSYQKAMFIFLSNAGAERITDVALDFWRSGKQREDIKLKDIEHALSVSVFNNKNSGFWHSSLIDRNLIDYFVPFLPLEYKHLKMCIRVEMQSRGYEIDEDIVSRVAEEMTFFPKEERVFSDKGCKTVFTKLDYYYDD

[11] = biological target: Torsin-1A (Homo sapiens) (UniProt O14656); experiment: small-molecule binders of mutant TOR1A in lysate, primary screen, cell lysate, small-molecule microarray, COS7 lysate, 635/667 nm fluorescence (AID 1150); conditions: COS7 hTOR1A mutant lysate, 635 nm fluorescence, higher = more signal;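 note: score pools 667 nm emission and signal to noise measuring lysate protein binding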
[12] = tested on: Sonic hedgehog protein (Shh); experiment: small-molecule binders of Shh protein, primary screen, biochemical, small-molecule microarray, 635/667 nm fluorescence (AID 1151); conditions: small-molecule microarray binding, 635 nm fluorescence; higher = more signal;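 note: Shh protein binding to compounds spotted on small-molecule microarray slides; score combines spot fluorescence intensity with signal-to-noise across triplicate slides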
[13] = E. coli DRC41 culture turbidity changes, primary screen, E. coli filamentation inducer project, strain DRC41, OD650, 48 h (AID 1152);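 note: E. coli MC1000 strain DRC41 lacking acrAB efflux pump and sulA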; conditions: E. coli DRC41 (acrAB sulA), higher = more signal, called active from +8 up or from −8 down
[14] = small-molecule binders of probe aLefty1, primary screen, biochemical, small-molecule microarray, 635/667 nm fluorescence (AID 1153); conditions: higher = more signal;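 note: score merges spot fluorescence with signal-to-noise ratio from the scanned slide images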
[15] = PSAC antagonists in infected red cells, primary screen, cell-based, P. falciparum Indochina, OD700, 1 h (AID 1154); conditions: P. falciparum Indochina infected RBC osmotic lysis, higher = more signal, called active from +8 up or from −8 down
[16] = PSAC antagonists in infected red cells, primary screen, cell-based, P. falciparum Indochina, OD700, 2 h (AID 1155);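 note: lysis reports solute entry through the parasite surface anion channel PSAC; channel blockers reduce lysis of infected cells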; conditions: P. falciparum Indochina infected erythrocytes, osmotic lysis OD700; higher = more signal, called active from +8 up or from −8 down
[17] = osmotic lysis modulators in infected erythrocytes, primary screen, PSAC antagonist project, cell-based, P. falciparum Indochina, OD700, 3 h (AID 1156); conditions: higher = more signal, called active from +8 up or from −8 down
[18] = PSAC antagonists in infected red cells, primary screen, cell-based, P. falciparum Indochina, OD700, 18 h (AID 1157); conditions: P. falciparum Indochina infected erythrocytes, osmotic lysis OD700, 18 h; higher = more signal, called active from +8 up or from −8 down
[19] = modulators of S6 phosphorylation in cells, primary screen, cell-based, A549, cytoblot, luminescence, serum-stimulated (AID 1158); conditions: A549 phospho-S6 cytoblot, 5 h, higher = more signal;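 note: serum-stimulated A549 lung adenocarcinoma cells; signal is phosphorylated S6 detected by cytoblot immunostaining with HRP secondary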
[20] = biological target: NADPH oxidase 2 (Homo sapiens) (UniProt P04839); experiment: NOX2-dependent H2O2 signal modulators, primary screen, NOX inhibitor project, cell-based, HEK293-NOX2, PMA-stimulated, Amplex Red fluorescence (AID 1159); conditions: 45 min, higher = more signal, called active from +8 up or from −8 down; note: test concentration not given here
Sequence of NADPH oxidase 2 (Homo sapiens) (P04839 whole entry, looked up): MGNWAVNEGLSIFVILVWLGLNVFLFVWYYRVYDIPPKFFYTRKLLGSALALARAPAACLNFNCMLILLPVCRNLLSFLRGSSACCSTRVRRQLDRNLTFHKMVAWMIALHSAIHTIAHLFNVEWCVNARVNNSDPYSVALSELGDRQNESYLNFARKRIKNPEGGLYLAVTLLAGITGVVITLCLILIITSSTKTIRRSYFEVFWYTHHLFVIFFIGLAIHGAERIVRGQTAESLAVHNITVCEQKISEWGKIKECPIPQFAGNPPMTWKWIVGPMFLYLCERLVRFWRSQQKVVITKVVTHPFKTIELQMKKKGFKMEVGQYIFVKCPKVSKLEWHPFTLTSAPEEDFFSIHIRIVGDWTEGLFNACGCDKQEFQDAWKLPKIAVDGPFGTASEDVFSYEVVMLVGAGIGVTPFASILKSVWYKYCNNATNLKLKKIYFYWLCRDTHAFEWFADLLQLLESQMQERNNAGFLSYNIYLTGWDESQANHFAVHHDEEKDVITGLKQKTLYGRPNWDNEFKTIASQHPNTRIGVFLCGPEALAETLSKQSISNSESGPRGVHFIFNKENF

| Compound | composite z-score [1] | composite z-score [2] | z-score [3] | composite z-score [4] | z-score [5] | z-score [6] | z-score [7] | composite z-score [8] | composite z-score [9] | composite z-score [10] | composite z-score [11] | composite z-score [12] | z-score [13] | composite z-score [14] | z-score [15] | z-score [16] | z-score [17] | z-score [18] | z-score [19] | z-score [20] |
| --- | --- | --- | --- | --- | --- | --- | --- | --- | --- | --- | --- | --- | --- | --- | --- | --- | --- | --- | --- | --- |
| O=C1N(CCS(=O)(=O)c2ccccc2)Cc2ccccc2[C@@H]2OC(c3ccc(OCCCO)cc3)=N[C@]12Cc1ccccc1 | 1.1 | 1.23 | -2.12 (inactive) | 1.14 | -3.69 (inactive) | 0.927 (inactive) | -1.09 (inactive) | 1.66 | 0.243 | 0.612 | 0.29 | 1.96 | 0.218 (inactive) | 0.327 | 27.7 (active) | 18.5 (active) | 3.32 (inactive) | 2.53 (inactive) | 0.503 | -3.23 (inactive) |
| C=CCN1C(=O)[C@@]2(O[C@@H](CCO)[C@H]([Si](C)(C)c3ccc(OC)cc3)[C@H]2C)c2cc(N3C(=O)c4cccc5cccc3c45)ccc21 | -0.272 | 0.525 | -1.53 (inactive) | -0.1 | -7.95 (inactive) | 22.3 (active) | -4.22 (inactive) | 0.168 | 0.017 | 0.408 | 0.579 | 0.567 | 1.29 (inactive) | 0.0313 | 24.5 (active) | 9.43 (active) | 0.0469 (inactive) | 2.56 (inactive) | 0.0438 | -0.167 (inactive) |
| COc1ccc([Si](C)(C)[C@@H]2[C@@H](CCn3cc([C@H](O)c4ccccc4)nn3)O[C@]3(C(=O)N(C)c4c(Br)cc(C)cc43)[C@H]2C)cc1 | -0.166 | 0.397 | -2.15 (inactive) | 0.17 | -6.27 (inactive) | 8.24 (active) | -1.37 (inactive) | -0.541 | 0.0659 | 0.722 | -0.0682 | 0.658 | 3.5 (inactive) | -0.279 | 26.4 (active) | 15.1 (active) | 0.547 (inactive) | 0.083 (inactive) | 2.34 | 1.04 (inactive) |
| C=CCNC(=O)[C@@H]1[C@H]2C(=O)O[C@H](c3ccccc3)[C@H](c3ccccc3)N2[C@H](c2ccc(O)cc2)[C@@]12C(=O)Nc1ccc(C#Cc3ccc(OC)cc3)cc12 | 0.849 | 1.14 | -0.968 (inactive) | 0.212 | -4.8 (inactive) | -0.0784 (inactive) | -1.25 (inactive) | 1.16 | 0.0228 | 0.248 | 0.286 | 0.551 | 2.73 (inactive) | 0.159 | 1.27 (inactive) | -0.224 (inactive) | 0.375 (inactive) | -0.957 (inactive) | 0.98 | 1.35 (inactive) |
